According to PubChem BioAssay (NCATS):
Inconclusive results are not listed. The source made the active and inactive calls. The call rests on the fitted dose curve; in most records, active means well fitted curve in the direction sought with a large enough effect; inconclusive means small, poorly fitted or top-dose-only effect, or another doubt; inactive means no such curve, though single readings can be large; an effect the other way counts as inactive or inconclusive.

What was measured:
[1] = test system: HEK293T; assay: qHTS assay to identify novel small-molecules to repurpose for Merkel cell carcinoma treatment (AID 1296009); conditions: MCC and control cell lines, CellTiter-Glo viability, 72 h; at 44.8 µM (top of the series) unless noted; further: nearly all actives have a fitted effect of over 60% in size
Procedure, shortened: (§1)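 qHTS format: cells treated with library compounds in DMSO across 8 (NPC) or 11 (MIPE) concentrations. Readout after 72 hr at 37 degree celsius was CellTiter-Glo luminescence.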

[2] = test system: MCC-13; assay: as above; conditions: MCC and control cell lines, CellTiter-Glo viability, 72 h; series mostly up to 46 µM
Procedure, shortened: as §1

[3] = test system: MKL-1; assay: as above; conditions: MCC and control cell lines, CellTiter-Glo viability, 72 h; series mostly up to 46 µM
Procedure, shortened: as §1

[4] = test system: MKL-2; assay: as above; conditions: MCC and control cell lines, CellTiter-Glo viability, 72 h; series mostly up to 46 µM
Procedure, shortened: as §1

[5] = test system: NIH3T3; assay: as above; conditions: MCC and control cell lines, CellTiter-Glo viability, 72 h; at 44.8 µM (top of the series) unless noted
Procedure, shortened: as §1

[6] = test system: UISO; assay: as above; conditions: MCC and control cell lines, CellTiter-Glo viability, 72 h; series mostly up to 46 µM
Procedure, shortened: as §1

[7] = test system: WaGa; assay: as above; conditions: MCC and control cell lines, CellTiter-Glo viability, 72 h; series mostly up to 46 µM
Procedure, shortened: as §1

[8] = test system: C33A; assay: Primary qHTS to identify gynecologic anti-cancer compounds using libraries of approved drugs and bioactive compounds (AID 1345084); conditions: Gynecologic cancer cell panel viability, ATPlite luminescence, 48 h; series mostly up to 57.5 µM; further: nearly all actives have a fitted effect of over 55% in size
Procedure, shortened: (§2)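 Cells, 1,000 per well, were allowed to settle for 16 h at 37 C before compound addition. Five concentrations were tested for 48 h, and viability was read by ATPlite luminescence after 15 min at room temperature.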

[9] = test system: CAOV3; assay: as above; conditions: Gynecologic cancer cell panel viability, ATPlite luminescence, 48 h; series mostly up to 57.5 µM
Procedure, shortened: as §2

[10] = test system: CASKI; assay: as above; conditions: Gynecologic cancer cell panel viability, ATPlite luminescence, 48 h; series mostly up to 57.5 µM
Procedure, shortened: as §2

[11] = test system: Es-2; assay: as above; conditions: Gynecologic cancer cell panel viability, ATPlite luminescence, 48 h; series mostly up to 57.5 µM
Procedure, shortened: as §2

[12] = test system: HeLa; assay: as above; conditions: Gynecologic cancer cell panel viability, ATPlite luminescence, 48 h; series mostly up to 57.5 µM
Procedure, shortened: as §2

[13] = test system: Hek293T; assay: as above; conditions: Gynecologic cancer cell panel viability, ATPlite luminescence, 48 h, control line for the selectivity index; series mostly up to 57.5 µM
Procedure, shortened: as §2

[14] = test system: JEG-3; assay: as above; conditions: Gynecologic cancer cell panel viability, ATPlite luminescence, 48 h; series mostly up to 57.5 µM
Procedure, shortened: as §2

[15] = test system: OV90; assay: as above; conditions: Gynecologic cancer cell panel viability, ATPlite luminescence, 48 h; series mostly up to 57.5 µM
Procedure, shortened: as §2

[16] = test system: PA-1; assay: as above; conditions: Gynecologic cancer cell panel viability, ATPlite luminescence, 48 h; series mostly up to 57.5 µM
Procedure, shortened: as §2

[17] = test system: SKOV3; assay: as above; conditions: Gynecologic cancer cell panel viability, ATPlite luminescence, 48 h; series mostly up to 57.5 µM
Procedure, shortened: as §2

[18] = test system: Tov-21-G; assay: as above; conditions: Gynecologic cancer cell panel viability, ATPlite luminescence, 48 h; series mostly up to 57.5 µM
Procedure, shortened: as §2

[19] = test system: Tov112D; assay: as above; conditions: Gynecologic cancer cell panel viability, ATPlite luminescence, 48 h; series mostly up to 57.5 µM
Procedure, shortened: as §2

Measured: Potency

O=C(O)c1ccccc1O
inactive: all assays above

CCN(CC)C(C)CN1c2ccccc2Sc2ccccc21 (centres undefined)
inactive: all assays above

CC(C)(C)NCC(O)COc1ccc(NC(=O)NC2CCCCC2)cc1 (centres undefined)
inactive: all assays above

O=C(O)CN1C(=O)c2cccc3cccc(c23)C1=O
not listed: [5]
inactive: all other assays above

CC1=C(C/C=C(\C)CCC[C@H](C)CCC[C@H](C)CCCC(C)C)C(=O)c2ccccc2C1=O
not listed: [5]
inactive: all other assays above

CCN(CC)C(=O)Nc1ccc(OCC(O)CNC(C)(C)C)c(C(C)=O)c1 (centres undefined)
not listed: [5]
inactive: all other assays above

CN(C)CCCO[C@@H]1[C@H]2OC(C)(C)O[C@H]2O[C@@H]1C(O)CO (some centres undefined)
not listed: [5] | [13]
inactive: all other assays above

CCCOC(=O)c1ccccc1
not listed: [5]
inactive: all other assays above

O=C(O)[C@H](O)c1ccccc1
not listed: [9]
inactive: all other assays above

CCCCCCCCCCCCCCCC(=O)NCCO
not listed: [5] | [9] | [17]
inactive: all other assays above

CCC(=O)Nc1ccc(O)cc1
not listed: [5]
inactive: all other assays above

NS(=O)(=O)c1cc2c(cc1C(F)(F)F)NC(Cc1ccccc1)NS2(=O)=O (centres undefined)
not listed: [15]
inactive: all other assays above

c1ccc2c(CC3=NCCN3)cccc2c1
not listed: [5]
inactive: all other assays above
